{"source": "PubChem BioAssay (Tox21)", "note": "Records with an inconclusive call do not appear. Values without a mark were called inactive. Active and inactive are the calls of the source. The call rests on the fitted dose curve. On the % scale 0 is the no-effect control and ±100 the full control effect.", "data": [{"test": "p53 small molecule agonists, cell-based qHTS assay with human liver microsomes (AID 1963577);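 further: p53 response element beta-lactamase reporter cells with liver microsomes plus NADPH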", "settings": "HCT-116 p53RE-bla with human liver microsomes, ratio, 16 h; series mostly up to 66 µM; activation: at the top concentration", "text": "National Center for Advancing Translational Sciences [NCATS]\nDivision of Preclinical Innovation [DPI]\nU.S. Environmental Protection Agency [EPA]\nNational Institutes of Environmental Health Sciences [NIEHS]\nNational Toxicology Program [NTP]\nU.S. Food and Drug Administration [FDA]\np53, a tumor suppressor protein, is activated following cellular insult, including DNA damage and other cellular stresses. The activation of p53 regulates cell fate by inducing DNA repair, cell cycle arrest, apoptosis, or cellular senescence. The activation of p53, therefore, is a good indicator of DNA damage and other cellular stresses. […] The activation of the reporter gene under culture conditions can be detected by fluorescence intensity.\nTox21 Assay Protocol Summary:\nThe p53RE-bla cells were dispensed at 4,000cells/3ul/well in 1536-well black-clear bottom plates. After the assay plates were incubated at 37 C, 5% CO2 incubator for 5 hours, 23 nL of compounds dissolved in DMSO, positive controls or DMSO only was transferred to the assay plate. Following compound addition, 3 uL of human liver microsomes (XenoTech, Kansas City, KS) at final concentration of 0.5 mg/mL and 1uL of Beta-Nicotinamide adenine dinucleotide 2-phosphate (NADPH) at final concentration of 0.5 mg/mL were transferred to the assay plate. The plates were incubated at 37 C for 16 hours. 1 uL of LiveBLAzer detection mixture was added to each well and the plates were incubated at room temperature in the dark for 2 h.", "values": [{"smiles": "CCCCCCCOC(C)=O", "activation": "0.258%"}, {"smiles": "CCCC[O][Al]([O]CCCC)[O]CCCC", "activation": "6.47%"}, {"smiles": "CCCCN=C(N)N=C(N)N", "activation": "0.0861% [at 30.3 µM]"}, {"smiles": "CC(C)CC(=O)OCc1ccccc1", "activation": "1.96%"}, {"smiles": "CCCOCCOCCOCCO", "activation": "0.306%"}, {"smiles": "CCCCOC(=O)C(C)OC(=O)CCC", "note": "(stereo not given)", "activation": "4.12%"}, {"smiles": "CCCO[Si](OCCC)(OCCC)OCCC", "activation": "-3.66%"}, {"smiles": "NCCC(O)(P(=O)(O)O)P(=O)(O)O", "activation": "0.345% [at 30.3 µM]"}, {"smiles": "CC(C)CCCC(C)CCO", "note": "(stereo not given)", "activation": "-8.08%"}, {"smiles": "Cc1c(C)c2c(c(C)c1O)CCC(C)(COc1ccc(CC3SC(=O)NC3=O)cc1)O2", "note": "(stereo not given)", "Potency": "inactive"}, {"smiles": "CCCC1O[C@@H]2C[C@H]3[C@@H]4CCC5=CC(=O)C=C[C@]5(C)[C@H]4[C@@H](O)C[C@]3(C)[C@]2(C(=O)CO)O1", "note": "(stereo not given in full)", "Potency": "inactive"}, {"smiles": "COc1ccc(C(=O)CC(=O)c2ccc(C(C)(C)C)cc2)cc1", "Potency": "inactive"}, {"smiles": "COC(=O)c1ccc(C(=O)OC)cc1", "Potency": "inactive"}, {"smiles": "CC1(C)C(C=C(Cl)Cl)C1C(=O)OCc1cccc(Oc2ccccc2)c1", "note": "(stereo not given)", "activation": "-1.36%"}, {"smiles": "COc1cc2c(Nc3ccc(Br)cc3F)ncnc2cc1OCC1CCN(C)CC1", "activation": "0.0942% [at 30.3 µM]"}, {"smiles": "CC1(C)C2=CCCC(C)(C)[C@]23CC[C@H]1C3", "activation": "0.3%"}, {"smiles": "Fc1ccccc1-c1ccccc1", "activation": "-0.674%"}, {"smiles": "CC1(C)[C@H](C(=O)OCc2cccc(Oc3ccccc3)c2)[C@@H]1C=C(Cl)Cl", "activation": "1.71%"}, {"smiles": "COCCOCCOCCOCCOC", "activation": "-2.45%"}, {"smiles": "C=CCCC=C", "activation": "-12.9%"}, {"smiles": "CCCCCC/C=C/C(=O)OC", "activation": "1.17%"}, {"smiles": "N=C(N)c1ccc2cc(OC(=O)c3ccc(N=C(N)N)cc3)ccc2c1", "activation": "-1.18% [at 30.3 µM]"}, {"smiles": "FC(F)(F)c1cccc(Cl)c1", "activation": "-0.584%"}, {"smiles": "c1ccc2c(c1)CCC2", "activation": "0.275%"}, {"smiles": "CCO/C([O-])=N/c1c[n+](N2CCOCC2)no1", "activation": "-2.57% [at 30.3 µM]"}, {"smiles": "O=C(c1ccc(Cl)cc1)c1ccc(Cl)cc1", "activation": "1.31%"}, {"smiles": "O=c1[nH]c(=O)c2ccccc2o1", "activation": "-2.27% [at 30.3 µM]"}, {"smiles": "OCCCC1CCCCC1", "activation": "0.455%"}, {"smiles": "c1ccc2ncccc2c1", "Potency": "inactive"}, {"smiles": "CCCCC(CC)COC(=O)CC(C(=O)OCC(CC)CCCC)S(=O)(=O)O", "note": "(stereo not given)", "Potency": "inactive"}, {"smiles": "COc1ccc2cccc(CCNC(C)=O)c2c1", "activation": "-8.76% [at 30.3 µM]"}, {"smiles": "COC(=O)C1=C(C)NC(C)=C(C(=O)OCC(C)C)C1c1ccccc1[N+](=O)[O-]", "note": "(stereo not given)", "Potency": "inactive"}, {"smiles": "OC[C@H]1O[C@@H](O[C@H]2[C@H](O)[C@@H](O)[C@H](O)O[C@@H]2CO)[C@H](O)[C@@H](O)[C@H]1O", "activation": "1.54%"}, {"smiles": "NCCO", "Potency": "inactive"}, {"smiles": "COC(=O)c1c(Cl)c(Cl)c(C(=O)OC)c(Cl)c1Cl", "activation": "0.801%"}, {"smiles": "NS(=O)(=O)c1ccc(NC(=O)CCC(=O)O)cc1", "activation": "0.693% [at 30.3 µM]"}, {"smiles": "NNS(=O)(=O)c1ccc(Oc2ccc(S(=O)(=O)NN)cc2)cc1", "activation": "0.67%"}, {"smiles": "CO[Si](OC)(OC)c1ccccc1", "activation": "-0.751%"}, {"smiles": "CCC(C)S", "note": "(stereo not given)", "activation": "0.369% [at 2.33 µM]"}, {"smiles": "Cc1cc(C)cc(OCC2CNC(=O)O2)c1", "note": "(stereo not given)", "activation": "-3.49% [at 30.3 µM]"}]}]}
